Columns and labels:
Experiment in all cases: log2 ratio of Biotin-Ahx-Ub-VS probe labelling (fragment/DMSO); higher = less target engagement (more negative = stronger competition), active = hit call of the paper (q ≤ 0.05, log2 ratio ≤ -1)
Details in all cases: compound concentration: 200 uM; treatment time: 3 h
USP19 = target: T1, USP19 (UniProt O94966)
T1 sequence (whole entry): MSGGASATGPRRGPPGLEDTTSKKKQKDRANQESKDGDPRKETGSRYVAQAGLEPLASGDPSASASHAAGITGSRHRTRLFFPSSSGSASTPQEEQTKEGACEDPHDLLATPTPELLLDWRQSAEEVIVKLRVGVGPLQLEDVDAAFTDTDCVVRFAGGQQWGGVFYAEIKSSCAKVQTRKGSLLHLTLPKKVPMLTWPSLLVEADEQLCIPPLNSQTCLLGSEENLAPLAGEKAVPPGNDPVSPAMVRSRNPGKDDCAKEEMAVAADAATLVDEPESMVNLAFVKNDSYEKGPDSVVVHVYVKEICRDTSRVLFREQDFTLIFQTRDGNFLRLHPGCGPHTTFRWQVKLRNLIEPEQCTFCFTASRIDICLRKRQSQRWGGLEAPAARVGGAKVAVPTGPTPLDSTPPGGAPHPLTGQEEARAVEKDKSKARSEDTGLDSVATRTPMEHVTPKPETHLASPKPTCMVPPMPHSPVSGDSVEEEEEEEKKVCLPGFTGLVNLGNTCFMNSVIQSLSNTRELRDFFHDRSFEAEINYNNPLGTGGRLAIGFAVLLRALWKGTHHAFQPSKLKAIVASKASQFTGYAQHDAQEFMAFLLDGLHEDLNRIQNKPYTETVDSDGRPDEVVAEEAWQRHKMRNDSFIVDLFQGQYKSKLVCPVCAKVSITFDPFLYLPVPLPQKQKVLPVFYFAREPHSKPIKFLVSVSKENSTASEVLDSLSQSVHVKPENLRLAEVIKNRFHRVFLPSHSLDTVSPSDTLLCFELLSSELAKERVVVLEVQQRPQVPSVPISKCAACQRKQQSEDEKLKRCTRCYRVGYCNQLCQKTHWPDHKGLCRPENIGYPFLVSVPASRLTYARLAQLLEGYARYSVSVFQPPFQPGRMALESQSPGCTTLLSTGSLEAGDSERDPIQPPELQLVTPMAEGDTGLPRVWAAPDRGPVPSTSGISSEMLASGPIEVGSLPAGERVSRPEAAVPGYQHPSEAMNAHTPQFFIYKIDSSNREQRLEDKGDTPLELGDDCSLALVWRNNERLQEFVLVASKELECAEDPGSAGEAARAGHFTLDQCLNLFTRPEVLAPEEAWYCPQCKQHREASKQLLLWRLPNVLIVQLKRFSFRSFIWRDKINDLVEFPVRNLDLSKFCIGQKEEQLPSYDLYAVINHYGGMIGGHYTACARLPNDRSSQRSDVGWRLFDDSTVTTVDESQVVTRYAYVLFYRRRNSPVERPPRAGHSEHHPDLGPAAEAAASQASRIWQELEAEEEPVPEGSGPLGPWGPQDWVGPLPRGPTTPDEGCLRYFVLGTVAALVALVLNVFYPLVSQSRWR
In short: (§1)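 In triplicate, 495 µg of HEK293T lysate per sample was incubated with fragment at 200 µM or vehicle for 3 h. Biotin-Ahx-Ub-VS was then added to 0.5 µM final for 1 h, and labelled DUBs were captured with NeutrAvidin, digested with LysC and trypsin, and measured by diaPASEF LC-MS/MS. Data are average log2 fragment/vehicle ratios by unpaired t-test from global-median-normalised Spectronaut label-free quantities, restricted to proteins with ≥2 unique peptides.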

USP22 = target: T2, USP22 (UniProt Q9UPT9)
T2 sequence (whole entry): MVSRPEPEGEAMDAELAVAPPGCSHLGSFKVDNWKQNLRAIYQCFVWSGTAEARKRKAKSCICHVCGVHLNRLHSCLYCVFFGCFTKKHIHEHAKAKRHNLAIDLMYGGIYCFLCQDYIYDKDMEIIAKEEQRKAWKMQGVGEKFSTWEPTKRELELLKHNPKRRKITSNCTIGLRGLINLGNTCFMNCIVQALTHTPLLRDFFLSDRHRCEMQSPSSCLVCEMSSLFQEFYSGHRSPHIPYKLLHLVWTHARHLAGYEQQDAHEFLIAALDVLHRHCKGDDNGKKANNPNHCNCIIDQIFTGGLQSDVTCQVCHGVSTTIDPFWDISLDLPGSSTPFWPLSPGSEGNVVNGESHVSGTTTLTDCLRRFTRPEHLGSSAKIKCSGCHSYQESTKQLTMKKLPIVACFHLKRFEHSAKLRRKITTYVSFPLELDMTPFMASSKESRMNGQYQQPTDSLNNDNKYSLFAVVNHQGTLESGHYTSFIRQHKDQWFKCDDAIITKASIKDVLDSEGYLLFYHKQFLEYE
In short: as §1

USP24 = USP24 (UniProt Q9UPU5)
USP24, sequence (Q9UPU5 whole entry): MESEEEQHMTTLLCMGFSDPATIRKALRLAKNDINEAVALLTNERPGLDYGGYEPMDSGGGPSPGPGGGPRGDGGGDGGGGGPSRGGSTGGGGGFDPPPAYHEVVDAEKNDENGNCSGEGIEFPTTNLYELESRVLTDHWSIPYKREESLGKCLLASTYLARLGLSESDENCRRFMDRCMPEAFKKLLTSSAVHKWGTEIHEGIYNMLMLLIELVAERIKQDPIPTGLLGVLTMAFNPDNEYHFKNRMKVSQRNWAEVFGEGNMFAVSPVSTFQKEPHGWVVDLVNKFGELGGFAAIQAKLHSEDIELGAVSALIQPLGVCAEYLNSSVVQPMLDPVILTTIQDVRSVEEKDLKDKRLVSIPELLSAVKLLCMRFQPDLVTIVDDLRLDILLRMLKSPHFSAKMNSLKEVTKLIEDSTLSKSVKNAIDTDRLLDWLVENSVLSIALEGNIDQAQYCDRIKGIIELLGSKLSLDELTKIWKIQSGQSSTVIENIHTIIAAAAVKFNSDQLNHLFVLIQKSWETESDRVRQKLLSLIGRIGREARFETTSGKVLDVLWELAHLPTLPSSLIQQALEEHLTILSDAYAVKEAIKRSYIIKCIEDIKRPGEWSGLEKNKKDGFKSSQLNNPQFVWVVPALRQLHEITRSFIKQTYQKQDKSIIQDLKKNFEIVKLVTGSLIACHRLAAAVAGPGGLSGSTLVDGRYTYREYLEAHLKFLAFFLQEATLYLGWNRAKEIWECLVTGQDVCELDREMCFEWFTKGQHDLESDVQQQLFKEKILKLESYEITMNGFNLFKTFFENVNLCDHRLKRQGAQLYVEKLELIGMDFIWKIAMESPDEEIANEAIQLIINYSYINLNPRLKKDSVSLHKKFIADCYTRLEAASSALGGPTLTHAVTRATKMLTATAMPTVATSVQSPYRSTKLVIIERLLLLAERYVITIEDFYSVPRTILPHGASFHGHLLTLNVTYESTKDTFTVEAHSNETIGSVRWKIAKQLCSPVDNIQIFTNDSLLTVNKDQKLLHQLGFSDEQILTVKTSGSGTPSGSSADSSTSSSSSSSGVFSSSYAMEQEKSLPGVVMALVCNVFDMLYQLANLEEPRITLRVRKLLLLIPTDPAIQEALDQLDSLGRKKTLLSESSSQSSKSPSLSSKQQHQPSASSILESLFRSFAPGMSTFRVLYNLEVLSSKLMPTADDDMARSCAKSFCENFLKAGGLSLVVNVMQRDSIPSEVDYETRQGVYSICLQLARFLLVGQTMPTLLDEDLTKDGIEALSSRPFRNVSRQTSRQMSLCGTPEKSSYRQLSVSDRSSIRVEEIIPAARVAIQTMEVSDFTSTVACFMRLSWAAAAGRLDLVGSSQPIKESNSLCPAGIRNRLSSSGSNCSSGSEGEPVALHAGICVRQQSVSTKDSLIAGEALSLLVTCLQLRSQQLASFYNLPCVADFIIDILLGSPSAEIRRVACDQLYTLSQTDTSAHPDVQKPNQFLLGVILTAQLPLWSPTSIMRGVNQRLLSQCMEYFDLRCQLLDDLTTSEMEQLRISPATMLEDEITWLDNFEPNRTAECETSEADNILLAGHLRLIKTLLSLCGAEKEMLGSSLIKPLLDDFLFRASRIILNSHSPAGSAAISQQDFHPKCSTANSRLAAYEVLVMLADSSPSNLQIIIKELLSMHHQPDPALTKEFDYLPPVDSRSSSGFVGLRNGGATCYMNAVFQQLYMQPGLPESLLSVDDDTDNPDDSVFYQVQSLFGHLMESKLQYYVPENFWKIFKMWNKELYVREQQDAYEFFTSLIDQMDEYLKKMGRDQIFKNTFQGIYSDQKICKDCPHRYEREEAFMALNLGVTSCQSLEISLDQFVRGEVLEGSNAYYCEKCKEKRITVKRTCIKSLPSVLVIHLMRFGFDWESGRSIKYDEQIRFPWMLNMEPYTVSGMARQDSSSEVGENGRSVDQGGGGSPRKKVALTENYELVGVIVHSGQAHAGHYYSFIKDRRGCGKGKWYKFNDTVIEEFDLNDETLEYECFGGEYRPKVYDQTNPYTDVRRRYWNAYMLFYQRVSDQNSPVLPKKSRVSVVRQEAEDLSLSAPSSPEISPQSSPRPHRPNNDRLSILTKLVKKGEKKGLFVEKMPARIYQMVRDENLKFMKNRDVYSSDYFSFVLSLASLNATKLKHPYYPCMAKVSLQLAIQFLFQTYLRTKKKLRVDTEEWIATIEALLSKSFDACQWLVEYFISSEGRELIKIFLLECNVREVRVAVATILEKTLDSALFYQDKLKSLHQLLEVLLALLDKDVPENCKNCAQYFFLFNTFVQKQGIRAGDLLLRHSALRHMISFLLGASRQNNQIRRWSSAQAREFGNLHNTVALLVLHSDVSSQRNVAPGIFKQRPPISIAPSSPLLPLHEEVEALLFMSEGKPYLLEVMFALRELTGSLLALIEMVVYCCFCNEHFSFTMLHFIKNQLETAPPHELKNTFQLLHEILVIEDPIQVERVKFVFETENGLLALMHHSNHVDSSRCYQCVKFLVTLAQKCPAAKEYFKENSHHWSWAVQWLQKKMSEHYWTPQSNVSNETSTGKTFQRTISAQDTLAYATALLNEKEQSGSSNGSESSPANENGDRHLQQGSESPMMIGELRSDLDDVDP
In short: as §1

USP25 = target: T3, USP25 (UniProt Q9UHP3)
T3 sequence (whole entry): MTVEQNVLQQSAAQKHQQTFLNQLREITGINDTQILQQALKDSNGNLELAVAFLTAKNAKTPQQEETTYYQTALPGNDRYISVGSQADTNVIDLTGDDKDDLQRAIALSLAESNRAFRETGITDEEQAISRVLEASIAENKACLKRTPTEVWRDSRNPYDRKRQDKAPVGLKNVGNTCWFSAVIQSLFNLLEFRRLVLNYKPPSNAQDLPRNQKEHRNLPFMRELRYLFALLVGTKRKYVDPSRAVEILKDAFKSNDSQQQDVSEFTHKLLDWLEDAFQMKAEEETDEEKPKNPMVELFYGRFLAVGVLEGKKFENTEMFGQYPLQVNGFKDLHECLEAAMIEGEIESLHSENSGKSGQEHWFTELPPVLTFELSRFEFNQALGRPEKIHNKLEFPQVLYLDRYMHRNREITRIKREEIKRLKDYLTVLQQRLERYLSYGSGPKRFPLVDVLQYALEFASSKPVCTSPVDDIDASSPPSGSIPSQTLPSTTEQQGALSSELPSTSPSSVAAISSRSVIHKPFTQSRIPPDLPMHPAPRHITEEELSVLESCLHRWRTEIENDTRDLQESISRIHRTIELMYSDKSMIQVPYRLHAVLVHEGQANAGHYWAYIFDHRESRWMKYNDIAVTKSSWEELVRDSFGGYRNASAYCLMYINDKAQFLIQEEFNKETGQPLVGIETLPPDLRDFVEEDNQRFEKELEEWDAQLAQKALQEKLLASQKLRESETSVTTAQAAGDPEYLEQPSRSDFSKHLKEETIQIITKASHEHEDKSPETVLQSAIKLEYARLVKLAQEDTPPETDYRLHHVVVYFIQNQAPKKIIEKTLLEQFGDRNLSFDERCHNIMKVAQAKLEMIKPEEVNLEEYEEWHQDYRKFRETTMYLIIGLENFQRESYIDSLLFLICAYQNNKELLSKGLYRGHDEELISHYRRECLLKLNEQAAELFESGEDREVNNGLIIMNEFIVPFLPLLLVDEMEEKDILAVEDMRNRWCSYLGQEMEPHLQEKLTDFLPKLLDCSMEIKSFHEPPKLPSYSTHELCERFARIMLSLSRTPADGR
In short: as §1

USP28 = target: T4, USP28 (UniProt Q96RU2)
T4 sequence (whole entry): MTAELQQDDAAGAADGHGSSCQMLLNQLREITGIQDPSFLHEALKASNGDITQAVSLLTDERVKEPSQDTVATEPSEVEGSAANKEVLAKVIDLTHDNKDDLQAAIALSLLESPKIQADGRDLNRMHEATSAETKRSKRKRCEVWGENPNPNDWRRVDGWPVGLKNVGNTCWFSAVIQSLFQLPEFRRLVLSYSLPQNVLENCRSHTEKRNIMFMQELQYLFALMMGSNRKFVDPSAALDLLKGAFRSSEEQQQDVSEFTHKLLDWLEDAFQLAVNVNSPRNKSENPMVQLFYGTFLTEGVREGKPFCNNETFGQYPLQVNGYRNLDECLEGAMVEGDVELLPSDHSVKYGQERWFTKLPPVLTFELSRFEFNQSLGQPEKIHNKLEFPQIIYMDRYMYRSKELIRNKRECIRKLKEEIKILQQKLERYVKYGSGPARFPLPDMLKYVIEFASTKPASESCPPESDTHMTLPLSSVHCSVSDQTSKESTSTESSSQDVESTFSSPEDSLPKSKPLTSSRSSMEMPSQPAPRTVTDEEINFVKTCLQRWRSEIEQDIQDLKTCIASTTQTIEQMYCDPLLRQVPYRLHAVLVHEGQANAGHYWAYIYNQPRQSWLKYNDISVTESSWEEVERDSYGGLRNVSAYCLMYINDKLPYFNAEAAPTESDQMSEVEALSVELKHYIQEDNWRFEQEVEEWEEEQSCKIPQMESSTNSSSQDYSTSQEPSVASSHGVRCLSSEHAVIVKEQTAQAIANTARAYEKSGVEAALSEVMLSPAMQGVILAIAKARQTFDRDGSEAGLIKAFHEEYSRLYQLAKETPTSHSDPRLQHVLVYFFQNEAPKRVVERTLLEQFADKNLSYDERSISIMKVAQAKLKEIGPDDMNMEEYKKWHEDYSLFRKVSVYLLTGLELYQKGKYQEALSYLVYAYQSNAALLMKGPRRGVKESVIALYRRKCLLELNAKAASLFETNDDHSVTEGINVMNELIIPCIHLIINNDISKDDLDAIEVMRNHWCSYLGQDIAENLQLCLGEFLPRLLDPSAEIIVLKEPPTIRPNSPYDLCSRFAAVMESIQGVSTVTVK
In short: as §1

Measured: log2 ratio of Biotin-Ahx-Ub-VS probe labelling

Cc1ccc2nnc(CNC(=O)CCl)n2c1
inactive: USP19 -0.0329 | USP22 -0.259 | USP24 0.0887 | USP25 0.182 | USP28 -0.241

From the supplement of paper PMC11732987, “Enantioselective OTUD7B fragment discovery through chemoproteomics screening and high-throughput optimisation” (Communications Chemistry, 2025)
